Results taken from the supplement of paper PMC6555819.

What was measured:
Assay in all cases: PBM binding z-score (relative to random genomic background probes); higher = stronger binding; sequences stand for … in GC…GCGATTGACAGCGTAGAATGAAGG
[1] = tested on: PPARg:RXRa DBDmut IVT, anti-RXR (DBD mutation: RXRa K156A/R161A, NR concentration 270 nM, RXRa partner concentration 90 nM)
Method in brief: (§1)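 Each nuclear receptor dimer, without ligand, was incubated for 1 h on custom Agilent 4×180K protein-binding microarrays. Binding was detected with antibodies against each partner (one per run), and scanned fluorescence was regression-normalized. The binding z-scores are referenced to random human genomic background probes.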

[2] = tested on: PPARg:RXRa IVT, anti-PPARg (NR concentration 270 nM, RXRa partner concentration 90 nM)
Method in brief: as §1

[3] = tested on: PPARg DBDmut:RXRa IVT, anti-PPARg (DBD mutation: PPARg1 K132A/R137A, NR concentration 270 nM, RXRa partner concentration 90 nM)
Method in brief: as §1

[4] = tested on: PPARg DBDmut IVT, anti-PPARg (DBD mutation: PPARg1 K132A/R137A, NR concentration 270 nM)
Method in brief: as §1

[5] = tested on: PPARg homodimer (NR concentration 180 nM)
Method in brief: as §1

[6] = tested on: PXR:RXRa (NR concentration 270 nM, RXRa partner concentration 90 nM)
Method in brief: as §1

[7] = tested on: PXR homodimer (NR concentration 270 nM)
Method in brief: as §1

[8] = tested on: RARa:RXR (NR concentration 270 nM, RXRa partner concentration 90 nM)
Method in brief: as §1

[9] = tested on: RARa homodimer (NR concentration 270 nM)
Method in brief: as §1

[10] = tested on: RARb:RXRa (NR concentration 270 nM, RXRa partner concentration 90 nM)
Method in brief: as §1

[11] = tested on: RARb homodimer (NR concentration 270 nM)
Method in brief: as §1

[12] = tested on: RARg:RXRa (NR concentration 270 nM, RXRa partner concentration 90 nM)
Method in brief: as §1

[13] = tested on: RARg homodimer (NR concentration 270 nM)
Method in brief: as §1

[14] = tested on: RXRa DBDmut IVT, anti-RXR (DBD mutation: RXRa K156A/R161A, NR concentration 90 nM)
Method in brief: as §1

[15] = tested on: RXRa homodimer (NR concentration 180 nM)
Method in brief: as §1

[16] = tested on: THRa:RXRa (NR concentration 90 nM, RXRa partner concentration 90 nM)
Method in brief: as §1

[17] = tested on: THRa homodimer (NR concentration 90 nM)
Method in brief: as §1

[18] = tested on: VDR homodimer (NR concentration 270 nM)
Method in brief: as §1

| Sequence | PBM binding z-score [1] | PBM binding z-score [2] | PBM binding z-score [3] | PBM binding z-score [4] | PBM binding z-score [5] | PBM binding z-score [6] | PBM binding z-score [7] | PBM binding z-score [8] | PBM binding z-score [9] | PBM binding z-score [10] | PBM binding z-score [11] | PBM binding z-score [12] | PBM binding z-score [13] | PBM binding z-score [14] | PBM binding z-score [15] | PBM binding z-score [16] | PBM binding z-score [17] | PBM binding z-score [18] |
| --- | --- | --- | --- | --- | --- | --- | --- | --- | --- | --- | --- | --- | --- | --- | --- | --- | --- | --- |
| CTACGAAGGTGAACAAGGTCGTTGATTACTATTC | 2.27 | 2.28 | 0.435 | 0.389 | 0.63 | 2.98 | 1.39 | 2.46 | 0.451 | 2.33 | 2.4 | 2.2 | 1.98 | 1.51 | 2.21 | 2.91 | 1.08 | 2.46 |
| ACAGACAGGTGAGCGAAGGTAACTCAGCTGGACG | 0.465 | 0.783 | 0.567 | -0.608 | -0.706 | -0.51 | -0.963 | 0.056 | -0.65 | 0.608 | 0.0254 | 0.199 | 0.463 | -0.651 | 0.258 | 1.74 | -0.377 | -0.771 |
| AGAACGAGGGCACGCTGAGTTGATAGCAGAGTAG | 4.13 | 3.81 | 0.29 | -0.41 | 0.297 | 1.28 | -0.0574 | 0.83 | 0.0569 | 2.52 | 1.21 | 2.08 | 2.42 | 1.95 | 1.36 | 1.83 | -0.0157 | 1.98 |
| CAAACTAGGTCAGGGTCAAAGTCGGTTTGTGCCA | 8.32 | 8.36 | 4.34 | 3.17 | 4.2 | 4.81 | 1.33 | 5.35 | 1.42 | 4.47 | 4.45 | 5.19 | 5.4 | 2.77 | 5.47 | 3.89 | 2.25 | 4.18 |
| TCATATGGGTAAAAGGTGAAAGTCGGTGTGGTAA | 4.48 | 4.52 | 0.558 | 0.338 | 1.03 | 1.61 | -0.132 | 2.3 | 0.788 | 1.85 | 1.98 | 1.7 | 0.446 | 1.05 | 2.64 | 1.46 | 0.164 | -0.0613 |
| TTACCAAGGGGAAAGGTCGTTGATGCACGCCTTG | 0.296 | 2.61 | 0.358 | 0.0839 | 1.27 | 2.44 | 0.149 | 2.73 | -0.553 | 1.77 | 1.72 | 1.92 | 0.864 | 0.0883 | 2.86 | 1.4 | -0.14 | 1.52 |
| CCCACTGGGGCATAAGGTTACCATAAGCCAGCCC | 3.37 | 4.87 | -0.75 | -0.412 | 0.0588 | 0.0928 | -0.684 | 1.07 | -0.44 | 1.46 | 1.49 | 1.56 | 1.09 | -1.4 | 1.07 | 1.92 | 1.01 | -0.364 |
| AGAATGAGATTAAGATCAGGGAAACAGAATACAT | -0.828 | -0.427 | 0.0625 | 0.018 | 0.131 | -0.366 | 0.121 | -0.347 | -0.129 | -1.06 | -0.523 | 0.0579 | 0.312 | -0.493 | -0.0987 | -0.0153 | -0.567 | -0.0769 |
| GCGGCTGGGGCATCAGCAGGTTACCATAACTTAA | -0.444 | 0.118 | -1.33 | -0.84 | 0.149 | 0.178 | -0.595 | 0.635 | -0.988 | 0.966 | 1.16 | 0.705 | 0.632 | -0.632 | 0.166 | 1.01 | -0.483 | -0.207 |
| GTTGCTAGGTCAACTGATGGTCAGCTAAAGCTCG | 5.15 | 4.94 | 1.14 | -0.255 | 1.33 | 1.47 | -0.554 | 3.03 | -0.133 | 4.26 | 3.54 | 5.4 | 5.9 | 1.48 | 3.11 | 3.09 | 1.46 | 0.164 |
| TAGCCTAGGTCAGATCGGGCCAGGATACGCTATA | -0.033 | 1.22 | -0.531 | -0.442 | -0.135 | 0.771 | -0.663 | 0.816 | -1.26 | 3 | 1.88 | 2.77 | 3.35 | -0.775 | 1.45 | 4.2 | 0.225 | -0.433 |
| TCTAGCAGGTCAGAGGGTCACTCAAGAGGTACGG | 2.58 | 3.84 | 0.285 | -0.567 | 3.57 | 3.55 | -0.129 | 5.12 | 0.365 | 4.07 | 4.51 | 5.64 | 5.13 | 0.85 | 5.09 | 3.03 | 0.408 | 1.72 |
| CGTCCAAGGACAGCAGGTCAGTGAAAGCGACGTG | 0.0757 | 0.113 | -1.43 | -0.869 | -0.0601 | 0.288 | -0.263 | 0.676 | -0.162 | 2.37 | 2.36 | 1.72 | 2.06 | 0.0474 | 0.679 | 2.46 | 0.788 | -0.264 |
| ACATACAGGTGATGAAGGTAACTCAGGCTATCAT | 1.27 | 1.16 | 1.17 | 0.566 | 0.36 | 0.132 | 0.441 | 0.745 | 0.688 | 0.588 | 0.492 | 0.787 | 0.615 | 0.27 | 0.874 | 1.16 | 0.135 | 0.174 |
| CCTAGCAGGCTAGGGTCACTCAAGCATTTCGCTT | 0.26 | 0.393 | -1.9 | -1.59 | 1.58 | 3.3 | -0.41 | 4.27 | -0.0687 | 2.89 | 2.67 | 3.35 | 2.35 | 0.61 | 3.65 | 3.64 | 1.81 | 1.07 |
